According to PubChem BioAssay AID588856 (National Center for Advancing Translational Sciences (NCATS), 2011):
Among all 410,000 compounds or so, about 3,100 (0.76%) were called active. The full list was thinned out, with actives kept by preference. A number with no mark means an inactive call. Calls come from the whole dose curve; as a rule, active = well fitted cell-killing curve with a large enough effect; inactive = no such curve, though single readings can be large or run the other way.

assay: qHTS for Inhibitors of TGF-b: Cytotox Counterscreen; conditions: HepG2 CAGA-GFP viability, ATP luminescence, 18 h; series mostly up to 46.1 µM; activity change, negative = cytotoxicity: at the top concentration
Summary of the method: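 CellTiter-Glo luminescence gave cytotoxicity after 18 hours at 37 degrees C. The cells were HepG2 CAGA-GFP in 1% FBS DMEM, stimulated with 500 pg/mL TGF-beta after compound addition. %Activity was normalised to no-cell wells (complete cell-killing) and DMSO (no toxicity), and curves were fitted and classified.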
Potency is the fitted concentration of half-maximal effect.

SMILES	Potency	activity change, negative = cytotoxicity [%]
CC(=O)c1cc(CN2CCC(C(=O)Nc3cccc(-c4cscn4)c3)CC2)cs1		-31.8
CCc1ccc(NC(=O)c2cc3c(=O)n(Cc4cccnc4)ccc3nc2C)cc1		-25.2
COC(=O)c1cc(S(=O)(=O)N2CCN(c3cc(Cl)ccc3C)CC2)c[nH]1		-87.6
COc1ccccc1CNC(=O)CS(=O)(=O)c1cccc2nsnc12		-0.638
Cc1ccc(S(=O)(=O)N2CCN(c3nc(-n4cnc5ccccc54)nc4ccccc34)CC2)cc1		-20.3
Cc1ccc(CNC(=O)CCc2c(C)nn(-c3ccc(N4CCCC4)nn3)c2C)cc1		-31.6
NC(=O)Nc1ccc(/C=C/c2ccnc3ccccc23)cc1		-31.3
C=C1C=C(C(F)F)n2ncc(C(=O)NCCc3ccccc3OC)c2N1		9.57
O=C(c1c(Cl)cccc1Cl)N1CCN(c2cccc3[nH]ccc23)CC1	0.447 µM (active)	
O=C1CCC[C@@H]2C[C@@]3(C[C@@H]4CCN1[C@H]24)Nc1ccccc1NC3=NCc1ccccc1		3.95
CCOC(=O)c1c(NC(=O)C2CCN(S(=O)(=O)c3ccc(Cl)cc3)CC2)sc2c1CCCC2		7.04
Cc1ccc(C)c(N2CCN(c3ccc4cc(S(=O)(=O)N5CCC(C)CC5)ccc4n3)CC2)c1		-1.77
Cc1cnc(NC(=O)c2ccccn2)s1	5.01 µM (active)	
CC1CCN(S(=O)(=O)c2ccc3c(ccn3CCC(=O)NCc3ccc(N(C)C)cc3)c2)CC1		-26.5
COc1cccc(Cn2c(SCc3ccc(C(=O)N4CCC(C)CC4)cc3)nc3ccncc32)c1		-26.2
O=C1OC(C(=O)Nc2cccc(Br)c2)Cc2ccccc21 (centres undefined)		-14.8
OCc1cnc(SCc2ccc(F)cc2)n1Cc1ccc(F)cc1		-24.2
Cc1ccsc1/C=N/NC(=O)Cc1cc(=O)[nH][nH]1		0.602
O=C(c1ccc2ccccc2n1)N1CCN(c2ccccc2Cl)CC1		-2.3
COC(=O)c1ccc(-c2nc3cc(NC(C)=O)ccc3o2)cc1		-1.18
Cc1cc(NS(=O)(=O)c2ccc3oc(=O)c4ncn(C)c4c3c2)ccc1Br	11.2 µM (active)	
Cc1ccc(S(=O)(=O)/N=C2\C=C(NS(=O)(=O)c3ccc(C)cc3)C(=O)c3ccccc32)cc1		-112
O=C(O)c1c(Br)c(Br)c(Br)c(Br)c1C1c2ccc(O)cc2Oc2cc(O)ccc21		1.05
Cc1ccc(S(=O)(=O)N(C)C)cc1NC(=O)c1ccccc1Br		-0.551
O=S(=O)(c1ccc(Br)cc1)N1CCC(c2nc3ccccc3[nH]2)CC1		-33

SMILES	Potency	activity change, negative = cytotoxicity [%]
COc1ccc(CN2CCC(=O)c3ccccc3S2(=O)=O)cc1		2.5
CCOC(=O)c1c(NC(=O)c2ccc(S(=O)(=O)N3CCCC(C)C3)cc2)sc2c1CCN(C(C)C)C2 (centres undefined)	10 µM (active)	
CC(C)c1ccc(OCC(=O)N(Cc2ccc(N(C)C)cc2)C2CCS(=O)(=O)C2)cc1 (centres undefined)		-10.2
COc1cccc(CNCCc2c[nH]c3ccccc23)c1OCc1ccccc1F	17.8 µM (active)	
Cc1c(NC(=O)Nc2ccc(F)c(Cl)c2)c(=O)n(-c2ccccc2)n1C		7.8
COc1cc(OC)c(OC)cc1/C=C1\C=Cc2ccccc21		-29.7
O=C(Nc1ccc(F)cc1F)c1ccc2c(=O)n3c(nc2c1)CCCCC3		-21.1
CC(C)(C)c1ccc(S(=O)(=O)Nc2ccc(O)c(Sc3nc4ccccc4s3)c2)cc1		-100
Cc1ccc(S(=O)(=O)CCC(=O)OCc2ccccc2)cc1		15.6
CCOc1ccc(OCC)c(NC(=O)c2cc(C)nc3c2c(C)nn3-c2cccc(Cl)c2C)c1		-9.94
O=C1c2ccccc2C(=O)N1c1ccc(S(=O)(=O)N2CCOCC2)c2ccccc12		-1.94
COC(=O)c1c(NC(=O)c2ccc(S(=O)(=O)N3CCOCC3)cc2)sc2c1CCN(C(C)C)C2		-16.4
Cc1ccc(OCCn2c(CNc3ccccc3C)nc3ccccc32)cc1		-44.5
Cc1cc[n+](C2CCCCC2)cc1		-32.8
O=C(c1ccc(CN2CCOCC2)cc1)N1CCN(c2ccccc2F)CC1	3.16 µM (active)	
OCCNc1ncnc2oc(-c3ccco3)c(-c3ccco3)c12		-6.83
COc1cc(Cl)ccc1Nc1ncc(C(=O)N2CCN(c3ccccc3OC)CC2)c2ccccc12		-20.1
O=c1c2cc(Br)ccc2nc(-c2cccc(Cl)c2)n1O	15.8 µM (active)	
O=C(Nc1ccc(S(=O)(=O)N2CCC(c3nc4ccccc4s3)CC2)cc1)c1ccccc1F		3.13
CCOC(=O)/C(=C\c1ccc([N+](=O)[O-])cc1)C(=O)c1cc(C(C)=O)c(Nc2ccccc2)s1	5.01 µM (active)	
C=C1CCN(C(CC(C)C)C(=O)NCc2cc(OC)c(OC)c(OC)c2)S(=O)(=O)c2ccccc21 (centres undefined)		-4.21
CN(CCC#N)c1ccc(C=O)cc1		-6.52
Cc1cc(O)ccc1-c1cc(C(=O)NCc2cc(C(F)(F)F)cc(C(F)(F)F)c2)[nH]n1	12.6 µM (active)	
CN(C(=O)CSc1nc2ccc(NC(=O)COc3ccccc3)cc2s1)c1ccccc1		-19.4
